This excerpt belongs to a sample that is enriched for hits.
Giardia FBPA inh-1 = blocks Giardia fructose-bisphosphate aldolase activity. A8B2U2. purified Giardia FBPA. Potency, µM (top dose mostly 59.6 µM), for inactives: top-dose activity, negative = inhibition, most hits filed as inhibitors. 290,000 tested, 0.71% active. AID 2451; also: potency is read from the fitted curve at half-maximal effect; % is scaled to controls: 0 for no effect and ±100 for the full control effect; nearly all actives have a fitted effect of over 55% in size
Target sequence (A8B2U2 whole entry, looked up): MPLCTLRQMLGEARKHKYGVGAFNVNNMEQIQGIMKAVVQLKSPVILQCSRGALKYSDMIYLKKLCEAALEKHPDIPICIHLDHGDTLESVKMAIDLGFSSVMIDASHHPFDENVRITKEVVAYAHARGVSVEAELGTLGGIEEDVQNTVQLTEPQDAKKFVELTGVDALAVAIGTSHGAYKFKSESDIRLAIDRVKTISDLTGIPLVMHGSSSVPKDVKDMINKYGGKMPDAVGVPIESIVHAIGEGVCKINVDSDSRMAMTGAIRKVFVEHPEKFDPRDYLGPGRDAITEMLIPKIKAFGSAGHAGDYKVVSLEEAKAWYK
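Giardia FBPA (40 nM reagent) was preincubated 10 min at RT with compound (up to 57.5 uM final), then substrate plus GAPDH/TPI/NAD/arsenate coupling system with diaphorase/resazurin was added; resorufin fluorescence (525/598 nm) was read after 20 min.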
Shiga inhibitor = blocks Shiga toxin action in Vero cells | Vero cells, Shiga toxin protein synthesis inhibition reporter | inhibition, % at 38.7 µM | 290,000 tested, 9.2% active | AID 2315; in the data active = inhibition mostly above about 28%, no sharp cut-off; inactive = mostly below about 43%; also: 0% is about no effect
LmPK inhibitor = inhibitors of Leishmania mexicana pyruvate kinase; AID 1721; Potency, µM (series often up to 57.5 µM), for inactives: at the highest dose activity change, negative = inhibition, most hits filed as inhibitors; 290,000 tested, 0.37% active; Q27686; purified LmPK, Kinase-Glo ATP luminescence, 1 h; also: potency is read from the fitted curve at half-maximal effect; % is scaled to controls: 0 for no effect and ±100 for the full control effect
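Pyruvate kinase activity monitored as ATP production (luciferase luminescence). Conditions: 0.1 nM enzyme, 0.5 mM PEP, 0.1 mM ADP, 1 h, RT; normalized against uninhibited and no-enzyme wells.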
CHX counter = counter-screen hit for Shiga toxin inhibitors, cycloheximide | cell reporter, cycloheximide protein synthesis inhibition counterscreen | max response, % | 300,000 tested, 12% active | AID 2314; in the data active = max response mostly above about 13%, no sharp cut-off; inactive = mostly below about 14%; also: read at 38.3 µM for the half of the compounds with a filed dose; 0% is about no effect
TbPYK inhibitor = inhibitors of Trypanosoma brucei pyruvate kinase | TbPYK enzyme, Kinase-Glo Plus ATP luminescence, 45 min | Q57TT1 | AID 624173 | Potency, µM (titrated, usually from 76.8 µM), without a hit: at the highest dose activity, negative = inhibition, most hits filed as inhibitors | 410,000 tested, 0.12% active; also: potency is read from the fitted curve at half-maximal effect; % is scaled to controls: 0 for no effect and ±100 for the full control effect; nearly all actives have a fitted effect of over 50% in size
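In this concentration-response screen, enzyme-free wells defined baseline while DMSO plates tracked drift. Each reaction combined TbPYK, substrate, compound and 130 uM ADP for 45 min at room temperature. Kinase-Glo Plus luminescence gave the signal.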
Sm TGR inh = inhibitors of Schistosoma mansoni thioredoxin glutathione reductase | Q962Y6 | purified TGR, DTNB reduction, TNB absorbance 405 nm | Potency, µM (highest dose often 114 µM), without a hit: top-dose activity change, negative = inhibition, actives largely listed as inhibitors | 360,000 tested, 3% active; also: potency is read from the fitted curve at half-maximal effect; % is scaled to controls: 0 for no effect and ±100 for the full control effect; nearly all actives have a fitted effect of over 60% in size
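TGR 20 nM + NADPH 100 uM (dispensed conc.), cpd preinc 15 min RT; start with NADPH (500 uM addition) then DTNB (15 mM addition). Kinetic TNB absorbance, 405 nm filter. Four-parameter Hill fit across titration.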
Giardia growth = blocks growth of Giardia lamblia trophozoites; AID 2785; shares compounds with Giardia FBPA inh-1; 1,500 tested, 5% active; Giardia lamblia trophozoite growth inhibition; Potency, µM (top dose mostly 57.5 µM), for the others: at the highest dose activity change, negative = inhibition, hits mostly inhibitors;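 also: potency is read from the fitted curve at half-maximal effect; trophozoites exposed to compound for 48 h at 37 °C; % is scaled to controls: 0 for no effect and ±100 for the full control effect; nearly all actives have a fitted effect of over 70% in size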
Mammal cell tox = counter-screen for Giardia aldolase inhibitors: mammalian cell toxicity; Potency, µM (top dose mostly 57.5 µM), without a hit: at the highest dose viability change, negative = toxicity, actives largely listed as inhibitors; AID 2786; shares compounds with Giardia FBPA inh-1; 1,500 tested, 4% active; mammalian cell viability counter-screen, qHTS;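 also: Chinese hamster ovary cells used as mammalian cytotoxicity surrogate; viability measured as cellular ATP by luminescence; potency is read from the fitted curve at half-maximal effect; compound exposure lasted 48 h before reading; % is scaled to controls: 0 for no effect and ±100 for the full control effect; nearly all actives have a fitted effect of over 60% in size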
Giardia FBPA inh-2 = confirmation of Giardia fructose-bisphosphate aldolase inhibitors. shares compounds with Giardia FBPA inh-1. purified Giardia aldolase enzyme activity, qHTS. Potency, µM (series often up to 57.5 µM), inactives show at the top dose activity change, negative = inhibition, most hits filed as inhibitors. 1,500 tested, 5% active; also: potency is read from the fitted curve at half-maximal effect; % is scaled to controls: 0 for no effect and ±100 for the full control effect; nearly all actives have a fitted effect of over 45% in size
Rabbit aldolase = rabbit FBP aldolase inhibition by Giardia aldolase hits. shares compounds with Giardia FBPA inh-1. Rabbit muscle FBPA enzyme inhibition, selectivity counter-screen. Potency, µM (titrated, usually from 57.5 µM), for the others: at the top dose activity, negative = inhibition, hits mostly inhibitors. 1,500 tested, 4% active. AID 2794; also: potency is read from the fitted curve at half-maximal effect; % is scaled to controls: 0 for no effect and ±100 for the full control effect; nearly all actives have a fitted effect of over 60% in size
Target sequence (P00883 whole entry, looked up): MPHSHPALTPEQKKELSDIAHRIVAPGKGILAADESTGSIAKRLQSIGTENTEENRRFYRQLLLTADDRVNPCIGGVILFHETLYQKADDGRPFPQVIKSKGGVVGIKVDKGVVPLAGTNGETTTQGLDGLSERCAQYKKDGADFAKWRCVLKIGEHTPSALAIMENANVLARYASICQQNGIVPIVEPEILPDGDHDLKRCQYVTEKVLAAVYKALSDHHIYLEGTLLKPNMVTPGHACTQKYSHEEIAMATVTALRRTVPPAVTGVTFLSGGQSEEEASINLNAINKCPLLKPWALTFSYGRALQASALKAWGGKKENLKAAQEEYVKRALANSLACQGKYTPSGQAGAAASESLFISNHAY
GAPDH counter = GAPDH inhibition flagged for Giardia aldolase hits; shares compounds with Giardia FBPA inh-1; GAPDH coupling enzyme counterscreen, biochemical, qHTS; Potency, µM (top dose mostly 57.5 µM), for the others: at the top dose activity change, negative = inhibition, most hits filed as inhibitors; 1,500 tested, 6% active; AID 2795; also: potency is read from the fitted curve at half-maximal effect; % is scaled to controls: 0 for no effect and ±100 for the full control effect; nearly all actives have a fitted effect of over 55% in size
Starred values were filed as active, the others as inactive; ? = inconclusive; . = no result shown; [ ] = another dose, or the depositor's remark. Unless noted, calls follow the shape of the dose curve; as a rule, active = well fitted curve in the direction sought with a large enough effect; inconclusive = small, poorly fitted or top-dose-only effect, or another doubt; inactive = no such curve, though single readings can be large; an effect the other way counts as inactive or inconclusive.

SMILES | Giardia FBPA inh-1 | Shiga inhibitor | LmPK inhibitor | CHX counter | TbPYK inhibitor | Sm TGR inh | Giardia growth | Mammal cell tox | Giardia FBPA inh-2 | Rabbit aldolase | GAPDH counter
COc1cc2c(cc1OC)C(c1ccc(Br)cc1)NCC2 (stereo not drawn) | . | . | . | . | 4% | . | . | . | . | . | .
COc1ccc(CN2CCN(Cc3ccccc3F)CC2)c(OC)c1 | 13µM* | -21 | -5% | -3 | -5% | -18% | 19% | 0% | -3% | 7% | -14%
CNC(=S)NNc1nncc2ccccc12 | -19% | 21 | -1% | 8 | -2% | -22% | . | . | . | . | .
C(#CCN1CCCC1)CC(c1ccccc1)c1ccccc1 | 1% | -12 | -2% | -2 | 1% | -16% | . | . | . | . | .
COC(=O)c1ccc(NC(=O)CSc2ccc(-c3sc(-c4ccccc4)nc3C)nn2)cc1 | . | . | . | . | 0% | -10% | . | . | . | . | .
O=C(Nc1nnc(S(=O)(=O)N2CCOCC2)s1)c1ccc(F)cc1 | 16µM* | -5 | -1% | -2 | 3% | -2% | ? | -5% | ? | ? | 40µM*
COc1ccc(NC(=O)c2csc(Cc3ccc(Cl)cc3)n2)cc1 | -7% | 23 | 1% | 10 | 4% | -3% | . | . | . | . | .
CCCN(Cc1cccs1)C(=O)Nc1cc(Cl)ccc1C | . | . | . | . | -1% | 4% | . | . | . | . | .
c1ccc2c(CCC3CCNCC3)c[nH]c2c1 | . | . | . | . | 5% | . | . | . | . | . | .
CC1(C)CC(NC(=S)Nc2ccc(S(N)(=O)=O)cc2)CC(C)(C)N1 | 8.9µM* | -12 | -10% | -8 | -4% | -12% | 18%[38.3 µM] | -2% | -7% | -4% | -3%
CCC(=O)Nc1nc(C)c(-c2csc(Nc3ccc(C(=O)O)cc3)n2)s1 | ? | 5 | -3% | -1 | 5% | -25% | . | . | . | . | .
COc1ccc(OC)c(C2CC(=O)Nc3c2c(=O)n(C)c2ncnn32)c1 (stereo not drawn) | . | . | . | . | 0% | -11% | . | . | . | . | .
O=C(N/N=C/c1ccccn1)c1cccc([N+](=O)[O-])c1 | 16µM* | 55* | -1% | 8.8* | 5% | 46% | -27% | ? | 15% | -3% | 8%
COc1ccc(CN2CCN(Cc3ccccc3F)CC2)cc1 | 16µM* | -8 | -5% | -1 | 8% | 8% | 16% | -3% | -1% | 9% | 1%
C/C(CC(=O)Nc1ccc(Cl)c(Cl)c1)=N\NC(N)=S | 10µM* | 19 | 7% | -3 | -6% | 5% | 2% | -5% | -3% | -2% | 3%
COC(=O)c1sccc1NC(=O)c1cccc(OC)c1 | -2% | 12 | 1% | 1 | -15% | 5% | . | . | . | . | .
S=c1[nH]nc(CCCc2n[nH]c(=S)o2)o1 | 0.5µM* | -21 | 0% | -2 | ? | 0% | 15%[38.3 µM] | -10% | ? | 14% | -1%
Cc1ccc(C(=O)CNc2cccc(Cl)c2)cc1 | -1% | 30 | -2% | 30 | 2% | 4% | . | . | . | . | .
CN(CC(=O)Nc1ccccc1Cl)C(=O)COC(=O)c1ccc(Cl)nc1 | . | . | . | . | 4% | 2% | . | . | . | . | .
CCC(Sc1nc2ncccc2[nH]1)C(=O)NCCc1ccccc1 (stereo not drawn) | 2.2µM* | 6 | -9% | -2 | -3% | -5% | 4%[10.4 µM] | 0% | 4% | 13% | -6%
O=C(N/N=C/c1ccccn1)c1ccc2nc[nH]c2c1 | 16µM* | -5 | 0% | -2 | -3% | -2% | 8%[10.4 µM] | 5% | 5% | 4% | -8%
CCOc1cccc(C(=O)Nc2ccc(N(CC)CC)cc2)c1 | -5% | 15 | -2% | 16 | ? | 4% | . | . | . | . | .
Cn1c(=O)cc(C(=O)N/N=C/c2ccc(F)cc2)[nH]c1=O | 16µM* | -9 | -1% | 0 | -14% | 3% | 122% | 14% | 5% | -7% | 6%
CC1=NN(c2ccccc2)C(=O)C1N=Nc1cccc(O)c1 (stereo not drawn) | 10µM* | 86* | 7% | 43* | 2% | -19% | ? | 3% | 4% | -3% | 1%
O=C(OCCCOC(=O)c1ccc(O)cc1)c1ccc(O)cc1 | . | 13 | -10% | 2 | 1% | -3% | . | . | . | . | .

High-throughput results deposited in PubChem by National Center for Advancing Translational Sciences (NCATS).
